Experiment [1] has as its target Glutathione peroxidase 1 (Homo sapiens) (UniProt P07203). Put plainly: Primary qHTS Assay for Inhibitors of Recombinant Selenoprotein Glutathione Peroxidase 1 (GPX1) (AID 1845191). Also: nearly all actives have a fitted effect of over 65% in size. An outline of the steps:
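NADPH consumption tracked by fluorescence at 340/450 nm between t=0 and t=15 min, room temperature. Final mix: 10 nM GPX1, 100 nM glutathione reductase, 1 mM GSH, 0.5 mM NADPH, 0.5 mM cumene hydroperoxide, 0.01% BSA; 30 min compound–enzyme preincubation.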
(In general: qHTS replaces the single test concentration by a dilution series.)

The target in experiment [2] is Phospholipid hydroperoxide glutathione peroxidase GPX4 (Homo sapiens) (UniProt P36969). Nature of the experiment: Primary qHTS Assay for Inhibitors of Recombinant Selenoprotein Glutathione Peroxidase 4 (GPX4) (AID 1845192). Also: nearly all actives have a fitted effect of over 65% in size. As to activity change, negative = inhibition: series mostly up to about 50 µM; % is scaled to controls: 0 for no effect and ±100 for the full control effect. An outline of the steps:
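NADPH consumption followed by fluorescence at 340/450 nm, t=0 and after 15 min at room temperature. Reaction started with cumene hydroperoxide (0.5 mM final) after 30 min compound–GPX4 preincubation; final 200 nM GPX4, 100 nM GR, 1 mM GSH, 0.5 mM NADPH.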

The target in experiment [3] is Luciferin 4-monooxygenase (Photinus pyralis) (UniProt P08659). Put plainly: Primary firefly luciferase (FLuc) qHTS assay for identification of artifact compounds. (AID 1845220). Also: nearly all actives have a fitted effect of over 60% in size. Also: potency is read from the fitted curve at half-maximal effect.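 As to activity change, negative = inhibition: series mostly up to about 54 µM; plate controls were DMSO vehicle for no effect and no enzyme for full effect.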 Summed up:
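Compounds sat 15 min at room temperature with 10 uM luciferin and 10 uM ATP (pH 7.6 Tris acetate). Firefly luciferase (10 nM final) was then added, and luminescence was read 5 min later. Data normalized to no-enzyme and DMSO controls were Hill-fitted.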

The nature of experiment [4]: Primary fluorescence-based thiol-reactive (MSTI) qHTS assay for identification of artifact compounds. (AID 1845221). Also: nearly all actives have a fitted effect of over 65% in size. Also: potency is read from the fitted curve at half-maximal effect.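 As to activity change, negative = thiol reactive: series mostly up to about 54 µM; thiol-reactive compounds lower the probe fluorescence signal.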 Summed up:
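qHTS titration of compound; 4 uM MSTI, PBS pH 7.4, 2% DMSO; 1 h RT, dark; fluorescence 525/598 nm; normalized to Acetyl-MSTI and MSTI; 4-parameter Hill fit.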

Unmarked numbers belong to inactive results. Records with an inconclusive call do not appear. The source made the active and inactive calls. Calls follow the shape of the dose curve; as a rule, active = well fitted curve in the direction sought with a large enough effect; inconclusive = small, poorly fitted or top-dose-only effect, or another doubt; inactive = no such curve, though single readings can be large; an effect the other way counts as inactive or inconclusive.

Chain of Phospholipid hydroperoxide glutathione peroxidase GPX4 (Homo sapiens) (P36969 whole entry, looked up): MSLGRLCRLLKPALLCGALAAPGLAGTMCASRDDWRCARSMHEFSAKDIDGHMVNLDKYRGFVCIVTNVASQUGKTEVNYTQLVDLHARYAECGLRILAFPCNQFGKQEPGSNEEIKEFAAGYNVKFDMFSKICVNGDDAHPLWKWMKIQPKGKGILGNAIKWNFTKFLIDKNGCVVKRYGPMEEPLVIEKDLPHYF
Chain of Glutathione peroxidase 1 (Homo sapiens) (P07203 whole entry, looked up): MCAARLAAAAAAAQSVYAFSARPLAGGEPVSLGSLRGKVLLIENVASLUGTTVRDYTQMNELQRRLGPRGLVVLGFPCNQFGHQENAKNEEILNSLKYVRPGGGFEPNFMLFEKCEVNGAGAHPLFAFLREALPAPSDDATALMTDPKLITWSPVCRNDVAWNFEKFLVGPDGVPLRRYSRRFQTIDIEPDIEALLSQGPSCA

As to `C=C1C(O)C(OC(=O)c2ccccc2)C2C(C)(C(=O)O)CCCC2(C)C1CC/C(C)=C\CO` (centres undefined), the Potency entry in experiment [1], in experiment [2], in experiment [3] and in experiment [4] was “inactive” each time.
For `C=C1CCc2occ(C)c2[C@H]2[C@H]1[C@@]13O[C@@]1(C[C@@H](C)[C@H]3OC(C)=O)[C@H]1O[C@@]21C`, the Potency result in experiment [1], in experiment [2], in experiment [3] and in experiment [4] was “inactive” each time.
Turning to `CC1=CC(=O)CC(C)(C)C1CCC(C)O[C@@H]1O[C@H](CO)[C@@H](O)[C@H](O)[C@H]1O` (some centres undefined), the Potency entry in experiment [1], in experiment [2] and in experiment [3] was “inactive” in each case. Besides, the Potency in experiment [4] was 9.27 µM (active).
Consider `CC1(C)C=Cc2c(ccc3c2N=C2C(C)(C)[C@@H]4C[C@]56CCCN5C(=O)[C@@]4(C[C@]23O)NC6=O)O1`, for which the Potency entry in experiment [1], in experiment [2], in experiment [3] and in experiment [4] was “inactive” in each case.
With `COC(=O)CCC1(C)C(C(C)(C)O)C(O)CC2(C)Oc3c(C)c4c(c(OC)c3CC21)C(=O)OC4` (centres undefined), the Potency entry in experiment [1], in experiment [2], in experiment [3] and in experiment [4] was “inactive” in each case.
With `CC12CC34CC(O)C5C(CO)(CO)CC(=O)CC5(C)C3CC1C2C4` (centres undefined), the Potency result in experiment [1], in experiment [2], in experiment [3] and in experiment [4] was “inactive” each time.
`OC[C@@]1(O)CO[C@H](OC[C@H]2O[C@@H](OC(CCCCc3ccc(O)cc3)CCc3ccc(O)cc3)[C@H](O)[C@@H](O)[C@@H]2O)[C@@H]1O` (some centres undefined): the Potency entry in experiment [1], in experiment [2], in experiment [3] and in experiment [4] was “inactive” in each case.
For `COc1cc(C)c(C(=O)O[C@@H]2[C@H](O)[C@@H](CO)O[C@H]2n2ccc(=O)[nH]c2=O)c(OC)c1`, the Potency entry in experiment [1], in experiment [2], in experiment [3] and in experiment [4] was “inactive” in each case.
With `CC(C)C1NC(=O)C(CC2(O)c3ccccc3N3C(=O)C(Cc4ccccc4)NC32)NC1=O` (centres undefined), the Potency entry in experiment [1], in experiment [2], in experiment [3] and in experiment [4] was “inactive” throughout.
With `C/C=C/C=C/C1=C2C(=O)C3(C)C4C(C(=O)CC(O)/C=C/C)=C(O1)C1(C)C2C2(C)OC1(O)C4(C)OC23O` (centres undefined), the Potency entry in experiment [1], in experiment [2] and in experiment [3] was “inactive” throughout. Besides, the Potency in experiment [4] is 5.82 µM (active).
Take `CC1(C)C2CC[C@@]34CC(CC[C@H]3[C@]2(C)CC[C@@H]1O[C@@H]1O[C@H](CO)[C@@H](O)[C@H](O)[C@H]1O)[C@](C)(O)C4` (some centres undefined): the Potency result in experiment [1], in experiment [2], in experiment [3] and in experiment [4] was “inactive” in each case.
Regarding `C=C1CCC2[C@](C)(CO)CCC[C@@]2(C)[C@@H]1CCC1=CCOC1=O` (some centres undefined), the Potency result in experiment [1], in experiment [2], in experiment [3] and in experiment [4] was “inactive” in each case.
For `CC(=O)OCC1OC(O[C@H]2CC[C@]34C[C@]35CC(O)[C@]3(C)[C@@H]([C@H](C)CC/C=C(\C)C(=O)O)C(O)C[C@@]3(C)C5CC[C@H]4C2(C)C)C(O)C(O)C1OC1OCC(O)C(O)C1O` (some centres undefined), the Potency entry in experiment [1] and in experiment [2] was “inactive” in each case. The outcome in experiment [3] was “inactive [at 11.6 µM]”. For the same compound, the activity change, negative = thiol reactive in experiment [4] is 154% [at 11.5 µM].
Turning to `CC1CCC2(C)CCC3(C)C(=CCC4C5(C)CCC(O)C(C)(C(=O)O)C5CCC43C)C2C1C` (centres undefined), the Potency entry in experiment [1], in experiment [2], in experiment [3] and in experiment [4] was “inactive” throughout.
In the case of `C[C@]1(O)CC[C@@H]2C(C(=O)O)=CO[C@@H](O[C@@H]3O[C@H](COC(=O)/C=C/c4ccc(O)c(O)c4)[C@@H](O)[C@H](O)[C@H]3O)[C@@H]21`, the Potency result in experiment [1], in experiment [2] and in experiment [3] was “inactive” in each case. Besides, the Potency in experiment [4] was 3.27 µM (active).
In the case of `NC(=O)[C@@H]1CC[C@H](c2ccc(OCc3ccccc3F)cc2)N1`, the Potency result in experiment [1], in experiment [2] and in experiment [4] was “inactive” throughout. In addition, the Potency in experiment [3] was 10.7 µM (active).
Consider `Cn1cc(-c2c[nH]c3ncnc(N4CCOCC4)c23)cn1`, for which the Potency result in experiment [1], in experiment [2], in experiment [3] and in experiment [4] was “inactive” throughout.
Regarding `CC(=O)O[C@H]1C[C@@]2(C)[C@@H](CC[C@H]3[C@@]4(C)C=CC(=O)[C@@H](C)[C@@H]4[C@H](OC(C)=O)C(=O)[C@@]32C)/C1=C(\CCC=C(C)C)C(=O)O`, the Potency result in experiment [1], in experiment [2], in experiment [3] and in experiment [4] was “inactive” throughout.
As for `C[C@@H]1O[C@@H](O[C@@H]2[C@@H](O)[C@H](O[C@@H]3[C@@H](O)[C@@H](O)[C@H](O[C@H]4[C@H](OC(=O)[C@]56CCC(C)(C)C[C@H]5C5=CCC7[C@@]8(C)C[C@H](O)[C@H](O[C@@H]9O[C@H](C(=O)O)[C@@H](O)[C@H](O)[C@H]9O)[C@@](C)(CO)C8[C@H](O)C[C@@]7(C)[C@]5(C)C[C@H]6O)O[C@@H](CO)[C@@H]4O)O[C@H]3C)OC[C@H]2O)[C@H](O)[C@H](O)[C@H]1O` (some centres undefined), the Potency entry in experiment [1] and in experiment [2] was “inactive” throughout. Further, the activity change, negative = inhibition in experiment [3] is 2.08% [at 11.6 µM]. Also, the activity change, negative = thiol reactive in experiment [4] is 382% [at 11.5 µM].
In the case of `C=C1CCC2C(C)(C)CCC[C@]2(C)[C@H]1CC/C(C)=C/C(=O)O` (some centres undefined), the Potency entry in experiment [1], in experiment [2], in experiment [3] and in experiment [4] was “inactive” in each case.
Take `O=C(O)CC1(O)C(=O)Nc2ccccc21` (centres undefined): the Potency result in experiment [1], in experiment [2] and in experiment [3] was “inactive” in each case. The Potency in experiment [4] was 25.1 µM (active).
